# Records with an inconclusive call do not appear. Active and inactive are the calls of the source. The calls were made as follows, unless noted: active = hit-call score of the fitted dose curve at least 0.9, where 1 is the maximum; inactive = score below 0.9.
# Test: STM_H9_CystineISnorm_perc: Stemina devTOX quickPredict H9 human embryonic stem cell (hESC)-based Assay for Cystine (CYSS) Metabolite Biomarker, Normalized (AID 2283713)
# In short: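 H9 hESC, pluripotent; compound 72h, re-dosed q24h with medium change. Last-24h medium → 40% acetonitrile deproteinization → UPLC-HRMS. CYSS area / C13-CYSS standard, then % of 0.1% DMSO median.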
row,Compound,outcome
1,CCCc1cc(=O)[nH]c(=S)[nH]1,inactive
2,CCCCC(CC)COC(=O)CC(C(=O)OCC(CC)CCCC)S(=O)(=O)O (configuration not stated),inactive
3,CC1=C(/C=C/C(C)=C/C=C/C(C)=C/CO)C(C)(C)CCC1,inactive
4,CCOc1ccc2c(c1)C(C)=CC(C)(C)N2,inactive

# Test: STM_H9_OrnCyssISnorm_ratio: Stemina devTOX quickPredict H9 human embryonic stem cell (hESC)-based Assay for Ornithine (ORN):Cystine (CYSS) Ratio (AID 2283714; active = hit-call score of the fitted dose curve at least 0.9, where 1 is the maximum)
# In short: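 Steps: H9 hESCs in pluripotent state dosed 72h, medium plus compound renewed every 24h; conditioned medium from the final 24h deproteinized in 40% acetonitrile; ORN and CYSS quantified by UPLC-HRMS with C13 spike-ins; ratio relative to vehicle.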
row,Compound,outcome
1,CCCc1cc(=O)[nH]c(=S)[nH]1,inactive
2,CCCCC(CC)COC(=O)CC(C(=O)OCC(CC)CCCC)S(=O)(=O)O (configuration not stated),inactive
3,CCOc1ccc2c(c1)C(C)=CC(C)(C)N2,inactive

# Reference: PubChem BioAssay (EPA / NIEHS)
